Test results reported in PubChem BioAssay (NCATS).
Inconclusive results are not listed. Calls of active or inactive are those of the source. Unless noted, calls follow the shape of the dose curve; as a rule, active = well fitted curve in the direction sought with a large enough effect; inconclusive = small, poorly fitted or top-dose-only effect, or another doubt; inactive = no such curve, though single readings can be large; an effect the other way counts as inactive or inconclusive.

How the values were obtained:
[1] = biological target: Mitogen-activated protein kinase 10 (Mus musculus) (UniProt Q61831); assay: JNK3 AlphaScreen Assay (AID 530; active = well fitted curve in either direction with a large enough effect, not every such curve was filed as active;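 also: kinase came from lysate of stimulated human HepG2 cells; signal reports phosphorylation of biotinylated GST-cJun 1-79 at Ser73 with 10 µM ATP; % is scaled to controls: 0 for no effect and ±100 for the full control effect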)
How it was run: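 Compound titrations were preincubated 15 minutes at room temperature with substrate, antibody and pre-activated JNK3-containing HepG2 lysate. Reactions were started with 10 uM ATP and stopped with EDTA-containing bead buffer for AlphaScreen detection.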

[2] = qHTS Assay for Lipid Storage Modulators (AID 1519; calls by dose curve; as to activity change, negative = inhibition: % is scaled to controls: 0 for no effect and ±100 for the full control effect); conditions: Drosophila S3 cells, BODIPY lipid droplet/cell ratio, laser cytometry, cells loaded with oleic acid
How it was run: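 Cells seeded at 5,000 per well were treated with compounds over a concentration series and loaded with oleic acid (400 uM, as added). Lipid droplet fluorescence (488 nm excitation, 500-530 nm channel) was read by laser-scanning cytometry and normalized to 20 uM Triacsin C.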

[3] = biological target: Ubiquitin carboxyl-terminal hydrolase 1 (Homo sapiens) (UniProt O94782); assay: Inhibitors of USP1/UAF1: Pilot qHTS (AID 504865);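 also: rhodamine fluorescence freed from ubiquitin-rhodamine substrate followed over time; top concentration of the series differs between compounds; % is scaled to controls: 0 for no effect and ±100 for the full control effect; nearly all actives have a fitted effect of over 35% in size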
Sequence of Ubiquitin carboxyl-terminal hydrolase 1 (Homo sapiens) (O94782 whole entry, looked up): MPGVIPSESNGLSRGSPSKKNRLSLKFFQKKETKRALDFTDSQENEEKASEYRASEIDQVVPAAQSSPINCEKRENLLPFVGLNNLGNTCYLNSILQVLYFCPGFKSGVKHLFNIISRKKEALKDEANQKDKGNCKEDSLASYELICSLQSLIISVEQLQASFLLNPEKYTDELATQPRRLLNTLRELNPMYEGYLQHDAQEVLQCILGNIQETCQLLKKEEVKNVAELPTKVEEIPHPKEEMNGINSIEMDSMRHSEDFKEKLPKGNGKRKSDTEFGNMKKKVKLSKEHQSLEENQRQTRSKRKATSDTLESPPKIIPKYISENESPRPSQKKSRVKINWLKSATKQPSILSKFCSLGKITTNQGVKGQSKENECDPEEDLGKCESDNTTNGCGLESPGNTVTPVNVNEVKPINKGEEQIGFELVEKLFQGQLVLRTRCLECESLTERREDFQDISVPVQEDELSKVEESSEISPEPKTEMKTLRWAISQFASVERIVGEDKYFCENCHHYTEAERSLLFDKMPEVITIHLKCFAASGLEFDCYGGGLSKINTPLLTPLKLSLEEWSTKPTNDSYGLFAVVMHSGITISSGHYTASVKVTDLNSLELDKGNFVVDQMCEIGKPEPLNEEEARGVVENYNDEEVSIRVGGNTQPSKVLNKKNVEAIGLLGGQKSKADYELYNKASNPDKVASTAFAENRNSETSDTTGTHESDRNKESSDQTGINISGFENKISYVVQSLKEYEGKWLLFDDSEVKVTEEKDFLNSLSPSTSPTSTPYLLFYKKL
How it was run: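 Kinetic fluorescence assay: 1nM USP1/UAF1, 15 min compound preincubation, then 150nM Ub-Rho; 480/540 nm.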

[4] = Stat Signaling Pathway (AID 446; active = well fitted curve in either direction with a large enough effect, not every such curve was filed as active;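 also: ME-180 cervical cancer cells given 40 pM IL-6 alongside compound; SIE-controlled beta-lactamase reporter measured as 460/530 nm FRET emission ratio; % is scaled to controls: 0 for no effect and ±100 for the full control effect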)
How it was run: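 IL-6/STAT signaling read in ME-180 cells via an SIE beta-lactamase reporter. Stimulus was 40 pM IL-6 (its AC50) for 5 hrs, so both activation and inhibition register.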

[5] = biological target: 3',5'-cyclic-AMP phosphodiesterase 4B (Homo sapiens) (UniProt Q07343); assay: qHTS Assay for Inhibitors of PDE-IV (AID 607; active = well fitted activation curve with a large enough effect in the main read-out, with a control signal flat, not every such curve was filed as active; also: % of control where 0% means no effect)
Sequence of 3',5'-cyclic-AMP phosphodiesterase 4B (Homo sapiens) (Q07343 whole entry, looked up): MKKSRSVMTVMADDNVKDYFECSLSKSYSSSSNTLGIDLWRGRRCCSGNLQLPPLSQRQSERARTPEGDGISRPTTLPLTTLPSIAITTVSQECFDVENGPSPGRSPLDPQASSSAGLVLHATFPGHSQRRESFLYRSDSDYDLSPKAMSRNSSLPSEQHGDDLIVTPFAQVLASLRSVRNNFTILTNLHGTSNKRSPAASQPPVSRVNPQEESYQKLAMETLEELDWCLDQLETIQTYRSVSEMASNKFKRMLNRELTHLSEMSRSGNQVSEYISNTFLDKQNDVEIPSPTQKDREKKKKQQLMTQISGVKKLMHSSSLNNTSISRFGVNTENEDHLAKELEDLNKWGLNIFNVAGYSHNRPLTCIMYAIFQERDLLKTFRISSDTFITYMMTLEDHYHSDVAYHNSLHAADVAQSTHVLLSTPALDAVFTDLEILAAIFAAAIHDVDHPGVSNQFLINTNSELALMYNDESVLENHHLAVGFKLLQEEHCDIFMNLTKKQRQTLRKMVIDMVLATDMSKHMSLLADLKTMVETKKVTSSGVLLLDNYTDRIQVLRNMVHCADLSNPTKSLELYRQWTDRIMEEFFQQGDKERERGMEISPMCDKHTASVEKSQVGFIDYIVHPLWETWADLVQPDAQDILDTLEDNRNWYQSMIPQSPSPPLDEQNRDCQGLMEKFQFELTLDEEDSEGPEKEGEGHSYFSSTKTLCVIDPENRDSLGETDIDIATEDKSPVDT
How it was run: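 Live HEK293 cells with a modified cyclic nucleotide-gated (CNG) channel report intracellular cAMP via membrane-potential dye fluorescence (ex 535/em 590 nm). Endogenous PDE-IV was targeted. Compounds were tested at up to 22.9 uM final; RO 20-1724 100 uM served as control.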

[6] = biological target: ATP-dependent 6-phosphofructokinase (Trypanosoma brucei brucei) (UniProt O15648); assay: qHTS Assay to Find Inhibitors of T. brucei phosphofructokinase: hit validation (AID 492961);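 also: luminescence reports ADP formed as PFK phosphorylates fructose-6-phosphate with ATP; % is scaled to controls: 0 for no effect and ±100 for the full control effect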
Sequence of ATP-dependent 6-phosphofructokinase (Trypanosoma brucei brucei) (O15648 whole entry, looked up): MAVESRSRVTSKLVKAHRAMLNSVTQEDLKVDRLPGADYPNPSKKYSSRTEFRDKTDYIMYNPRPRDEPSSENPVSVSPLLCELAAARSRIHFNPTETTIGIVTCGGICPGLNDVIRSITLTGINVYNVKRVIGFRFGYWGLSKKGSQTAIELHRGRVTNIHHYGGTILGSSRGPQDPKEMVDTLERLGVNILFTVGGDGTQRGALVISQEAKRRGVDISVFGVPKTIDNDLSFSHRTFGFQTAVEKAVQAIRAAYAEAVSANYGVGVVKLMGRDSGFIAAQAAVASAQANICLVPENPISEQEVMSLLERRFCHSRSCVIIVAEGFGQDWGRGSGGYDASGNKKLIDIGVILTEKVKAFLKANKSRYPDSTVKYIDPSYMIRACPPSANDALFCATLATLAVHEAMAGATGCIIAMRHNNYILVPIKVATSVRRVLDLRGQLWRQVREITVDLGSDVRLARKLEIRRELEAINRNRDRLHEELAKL
How it was run: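 Measures ADP output of PFK (1.25 nM) at 0.1 mM ATP, 0.5 mM F6P, pH 8.0 TEA buffer with 5 mM MgCl2. No-enzyme wells define full inhibition; uninhibited enzyme wells define zero.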

[7] = biological target: Luciferin 4-monooxygenase (Photinus pyralis) (UniProt P08659); assay: Biochemical firefly luciferase enzyme assay for NPC (AID 624030); also: nearly all actives have a fitted effect of over 70% in size; also: potency is read from the fitted curve at half-maximal effect;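 as to activity change, negative = inhibition: purified P. pyralis luciferase at 10 nM with luciferin and ATP substrate; 0% = DMSO and -100% = full luciferase inhibition by PTC124 control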
Sequence of Luciferin 4-monooxygenase (Photinus pyralis) (P08659 whole entry, looked up): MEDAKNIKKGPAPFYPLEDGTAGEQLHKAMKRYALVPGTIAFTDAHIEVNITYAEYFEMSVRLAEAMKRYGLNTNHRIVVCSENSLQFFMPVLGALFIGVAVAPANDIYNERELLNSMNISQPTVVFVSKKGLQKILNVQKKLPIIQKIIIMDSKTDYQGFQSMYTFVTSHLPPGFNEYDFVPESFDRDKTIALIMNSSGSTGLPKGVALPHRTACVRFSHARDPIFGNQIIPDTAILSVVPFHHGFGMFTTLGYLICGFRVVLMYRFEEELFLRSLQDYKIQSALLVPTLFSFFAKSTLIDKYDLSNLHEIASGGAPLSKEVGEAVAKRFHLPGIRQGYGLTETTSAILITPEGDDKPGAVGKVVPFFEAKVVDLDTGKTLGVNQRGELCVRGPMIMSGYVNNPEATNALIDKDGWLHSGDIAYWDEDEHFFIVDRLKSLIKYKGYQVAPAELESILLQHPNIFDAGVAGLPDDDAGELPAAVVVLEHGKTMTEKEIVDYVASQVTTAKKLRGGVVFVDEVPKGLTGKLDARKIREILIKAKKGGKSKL
How it was run: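 Direct inhibition of firefly luciferase enzyme (10 nM final, 50 mM Tris Acetate) assessed by luminescence within 5 minutes. Percent activity scaled between DMSO and PTC124 positive control, with concentration-effect curves classified by fit quality and response.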

[8] = qHTS profiling for inhibitors of Plasmodium falciparum proliferation (AID 504749);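 also: 0% = DMSO vehicle and full inhibition = artemisinin control; nearly all actives have a fitted effect of over 60% in size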; conditions: P. falciparum in erythrocytes, SYBR Green DNA, 72 h, at 12.8 µM (top of the series)
How it was run: (§1)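 Infected RBCs, 0.3% parasitemia/2.5% Hct final; cpd 72 h, 37 C, 5% CO2; lysis buffer with saponin/triton/SYBR Green I, o/n RT dark; FI 485/535; norm. to artemisinin (0.29 uM) and DMSO.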

3D7 = assay: as above; conditions: P. falciparum in erythrocytes, SYBR Green DNA, 72 h; series mostly up to 12.8 µM
How it was run: as §1

C2A = assay: as above; conditions: P. falciparum in erythrocytes, SYBR Green DNA, 72 h; series mostly up to 12.8 µM
How it was run: as §1

CP217 = assay: as above; conditions: P. falciparum in erythrocytes, SYBR Green DNA, 72 h; series mostly up to 12.8 µM
How it was run: as §1

CP238 = assay: as above; conditions: P. falciparum in erythrocytes, SYBR Green DNA, 72 h; series mostly up to 12.8 µM
How it was run: as §1

CP262 = assay: as above; conditions: P. falciparum in erythrocytes, SYBR Green DNA, 72 h; series mostly up to 12.8 µM
How it was run: as §1

CP269 = assay: as above; conditions: P. falciparum in erythrocytes, SYBR Green DNA, 72 h; series mostly up to 12.8 µM
How it was run: as §1

CP305 = assay: as above; conditions: P. falciparum in erythrocytes, SYBR Green DNA, 72 h; series mostly up to 12.8 µM
How it was run: as §1

CP325 = assay: as above; conditions: P. falciparum in erythrocytes, SYBR Green DNA, 72 h; series mostly up to 12.8 µM
How it was run: as §1

CP329 = assay: as above; conditions: P. falciparum in erythrocytes, SYBR Green DNA, 72 h; series mostly up to 12.8 µM
How it was run: as §1

DIV30 = assay: as above; conditions: P. falciparum in erythrocytes, SYBR Green DNA, 72 h; series mostly up to 12.8 µM
How it was run: as §1

FAB9 = assay: as above; conditions: P. falciparum in erythrocytes, SYBR Green DNA, 72 h; series mostly up to 12.8 µM
How it was run: as §1

PC49 = assay: as above; conditions: P. falciparum in erythrocytes, SYBR Green DNA, 72 h; series mostly up to 12.8 µM
How it was run: as §1

[9] = measured here: cell count channel max response
[10] = measured here: lipid channel max response

C=C(C)[C@H]1CC[C@]2(C(=O)O)CC[C@]3(C)[C@@H](CC[C@H]4[C@@]5(C)CC[C@@H](O)C(C)(C)[C@@H]5CC[C@@]43C)[C@H]12
-3%: max response [2, 9]
-17.2%: max response [2, 10]
inactive: Potency [1] | activity change, negative = inhibition ([2]; at 25.7 µM (top of the series)) -9.82% | Potency [3]

C1CCC(C(C[C@@H]2CCCCN2)C2CCCCC2)CC1
inactive: outcome [4] | Potency [1] | activity change, negative = inhibition ([2]; at 25.7 µM (top of the series)) -4.85% | Potency [3]
-11.9%: max response [2, 9]
-15.6%: max response [2, 10]

C[C@H]1CC[C@@H]2[C@@H](C)[C@H]3[C@H](C[C@H]4[C@@H]5CC=C6C[C@@H](O[C@]7(O[C@H]8O[C@@H](C)[C@@H](O)[C@@H](O)[C@@H]8O)C[C@@H](O[C@@H]8O[C@H](CO)[C@@H](O)[C@H](O)[C@@H]8O)[C@@H](O)[C@H](CO)O7)CC[C@]6(C)[C@H]5CC[C@@]34C)N2C1
-8.96%: max response [2, 9]
-10.1%: max response [2, 10]
inactive: outcome [4] | Potency [1] | outcome [5] | activity change, negative = inhibition ([2]; at 25.7 µM (top of the series)) -0.703% | Potency [3]

CO[C@]1(NC(=O)C2SC(=C(C(N)=O)C(=O)O)S2)C(=O)N2C(C(=O)O)=C(CSc3nnnn3C)CS[C@H]21 (some centres not stated)
inactive: outcome [4] | Potency [1] | outcome [5] | activity change, negative = inhibition ([2]; at 25.7 µM (top of the series)) 0.935% | outcome [6] | Potency [7] | activity, negative = inhibition ([8]; parasite line A) -5.23% | activity, negative = inhibition ([8]; parasite line B) -0.327% | Potency (3D7) | Potency (C2A) | Potency (CP217) | Potency (CP238) | Potency (CP262) | Potency (CP269) | Potency (CP305) | Potency (CP325) | Potency (CP329) | Potency (DIV30) | Potency (FAB9) | Potency (PC49)
1.63%: max response [2, 10]
0.185%: max response [2, 9]

O=C(OC[C@@H](O)CO)c1ccccc1Nc1ccnc2cc(Cl)ccc12
inactive: outcome [4] | Potency [1] | outcome [5] | activity change, negative = inhibition ([2]; at 25.7 µM (top of the series)) -2.54% | outcome [6] | Potency [7] | activity, negative = inhibition ([8]; parasite line A) -14.6% | activity, negative = inhibition ([8]; parasite line B) -22.4% | Potency (3D7) | Potency (C2A) | Potency (CP217) | Potency (CP238) | Potency (CP262) | Potency (CP269) | Potency (CP305) | Potency (CP325) | Potency (CP329) | Potency (DIV30) | Potency (FAB9) | Potency (PC49)
3.2%: max response [2, 10]
9.55%: max response [2, 9]

O=C(Nc1ccccc1)OC[C@H](CN1CCCCC1)OC(=O)Nc1ccccc1
-11%: max response [2, 10]
inactive: outcome [4] | Potency [1] | outcome [5] | activity change, negative = inhibition ([2]; at 25.7 µM (top of the series)) -4.16% | outcome [6] | Potency [7] | activity, negative = inhibition ([8]; parasite line A) -1.15% | activity, negative = inhibition ([8]; parasite line B) -2.24% | Potency (3D7) | Potency (C2A) | Potency (CP217) | Potency (CP238) | Potency (CP262) | Potency (CP269) | Potency (CP305) | Potency (CP325) | Potency (CP329) | Potency (DIV30) | Potency (FAB9) | Potency (PC49)
-5.88%: max response [2, 9]

C[C@@H](C(=O)O)c1ccc(C(=O)c2ccccc2)s1
active: Potency [7] 4.89 µM
1.62%: max response [2, 9]
2.32%: max response [2, 10]
inactive: outcome [4] | Potency [1] | outcome [5] | activity change, negative = inhibition ([2]; at 25.7 µM (top of the series)) -0.119% | outcome [6] | Potency [3] | activity, negative = inhibition ([8]; parasite line A) 5.2% | activity, negative = inhibition ([8]; parasite line B) 16.9% | Potency (3D7) | Potency (C2A) | Potency (CP217) | Potency (CP238) | Potency (CP262) | Potency (CP269) | Potency (CP305) | Potency (CP325) | Potency (CP329) | Potency (DIV30) | Potency (FAB9) | Potency (PC49)

CC(=O)[C@H]1CC[C@@H]2[C@H]3CC=C4C[C@@H](O)CC[C@]4(C)[C@H]3CC[C@]12C
-15.2%: max response [2, 10]
-11.5%: max response [2, 9]
inactive: outcome [4] | Potency [1] | outcome [5] | activity change, negative = inhibition ([2]; at 25.7 µM (top of the series)) -2.95% | Potency [3]

COc1c2c(nc3ccccc13)O[C@H]([C@@](C)(O)CO)C2
inactive: outcome [4] | Potency [1] | outcome [5] | activity change, negative = inhibition ([2]; at 25.7 µM (top of the series)) 1.14% | Potency [3]
-17.8%: max response [2, 9]
-15.2%: max response [2, 10]

CN1CCC[C@@H](CC2c3ccccc3Sc3ccccc32)C1
-6.24%: max response [2, 10]
inactive: outcome [4] | Potency [1] | outcome [5] | activity change, negative = inhibition ([2]; at 25.7 µM (top of the series)) -5.3% | outcome [6] | Potency [3] | Potency [7] | activity, negative = inhibition ([8]; parasite line A) -16.3% | Potency (C2A) | Potency (CP217) | Potency (CP238) | Potency (CP262) | Potency (CP269) | Potency (CP325) | Potency (CP329) | Potency (FAB9) | Potency (PC49)
-0.662%: max response [2, 9]

Cc1ccnc(N)c1
-7.5%: max response [2, 9]
-8.73%: max response [2, 10]
inactive: activity change, negative = inhibition ([2]; at 57.5 µM (top of the series)) -1.11% | Potency [3]

CCC(=O)[C@@]1(C)[C@H](C)C[C@@H]2[C@@H]3CCC4=CC(=O)C=C[C@@]4(C)[C@H]3[C@H](O)C[C@]21C
-19.8%: max response [2, 10]
inactive: outcome [4] | Potency [1] | outcome [5] | activity change, negative = inhibition ([2]; at 25.7 µM (top of the series)) -1.25% | outcome [6] | activity, negative = inhibition ([8]; parasite line A) -6.51% | activity, negative = inhibition ([8]; parasite line B) 3.51% | Potency (C2A) | Potency (CP217) | Potency (CP238) | Potency (CP262) | Potency (CP269) | Potency (CP305) | Potency (CP325) | Potency (CP329) | Potency (DIV30) | Potency (FAB9) | Potency (PC49)
-14.6%: max response [2, 9]

COc1ccc([C@@H]2CC(=O)c3c(O)cc(O[C@H]4O[C@@H](CO[C@H]5O[C@@H](C)[C@@H](O)[C@@H](O)[C@@H]5O)[C@@H](O)[C@@H](O)[C@@H]4O)cc3O2)cc1O
-8.76%: max response [2, 10]
inactive: outcome [4] | Potency [1] | outcome [5] | activity change, negative = inhibition ([2]; at 25.7 µM (top of the series)) -0.902% | outcome [6] | Potency [3] | Potency [7] | activity, negative = inhibition ([8]; parasite line A) 5.87% | activity, negative = inhibition ([8]; parasite line B) -4.16% | Potency (3D7) | Potency (C2A) | Potency (CP217) | Potency (CP238) | Potency (CP262) | Potency (CP269) | Potency (CP305) | Potency (CP325) | Potency (CP329) | Potency (DIV30) | Potency (FAB9) | Potency (PC49)
-12%: max response [2, 9]
